# Compound activity: PubChem, several laboratories
# NF-kB neuron act: compounds increasing NF-kB expression in human neuronal cells; NF-kB reporter expression; stronger effect = higher value; fold change at 12.5 µM; 190,000 tested, 1.6% active; in the data active means fold change above about 3.3
# hcDAF-12 act: activates DAF-12 receptor from parasite H. contortus | 370,000 tested, 1.4% active | HEK293 hcDAF-12 lit1-tk-luc reporter, luminescence; 0% DMSO, 100% Δ7-dafachronic acid | AID 652067 | activation, % at 6.8 µM;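 active means activation above the mean of all tested compounds plus 3 SD, cut at about 5.5% in these data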;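 further: 100% = response to 3 µM Δ7-dafachronic acid high control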
# APP 5'UTR act: APP 5'UTR luciferase reporter activation; SH-SY5Y APP 5'UTR luciferase reporter, luminescence; zero percent = DMSO vehicle wells; activation, % at 2 µM; 190,000 tested, 1% active; AID 1276;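 active means activation above a set limit, based on mean plus 3 SD of controls, cut at about 140% in these data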
# ssDAF-12 act: activators of S. stercoralis DAF-12 nuclear receptor; HEK293 ssDAF-12/GRIP1 lit1-tk-luc reporter, luminescence; % of 3 µM dafachronic acid response; activation, % at 6.8 µM; 370,000 tested, 1% active; AID 652126;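 active means activation above the mean over all tested compounds plus 3 SD, cut at about 0.9% in these data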;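 further: 0% = DMSO-only wells and 100% = 3 µM delta7-dafachronic acid wells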
# hgDAF12 agonist: hgDAF-12 agonism, primary luciferase screen; HEK293 GAL4-hgDAF12 UAS-luciferase reporter, agonist luminescence; normalized to butyrate control; activation, % at 6.8 µM; 370,000 tested, 1.8% active;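 active means activation above a cutoff set at the mean of all screened compounds plus 3 SD, cut at about 10% in these data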;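 further: 0% = DMSO wells and 100% = sodium butyrate wells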
# Starred values were filed as active, the others as inactive; · = not tested or not shown. Sampled rows, rich in hits. Any-hit rate of the full collection: about 3.4%.
SMILES,NF-kB neuron act,hcDAF-12 act,APP 5'UTR act,ssDAF-12 act,hgDAF12 agonist
CC(/C=C/c1ccccc1F)=N\NC(=O)c1cccc(F)c1,1.69,0.1,8.8,-0.6,12.4*
Cn1nc(-c2ccccc2)nc1-c1ccccc1,·,6.3*,·,0.8,9.4
COc1ccc(S[C@]2(C(=O)N3CCOCC3)CC(=O)N(C(=O)Nc3ccc(C)c(Cl)c3)[C@@H]2c2ccc(OC)cc2)cc1,·,-1.6,·,-0.7,2.4
COC(=O)C1CN(Cc2cn(Cc3ccc(C)cc3)nn2)CCS(=O)(=O)N1Cc1ccccc1 (stereo not drawn),·,-1.1,·,-1.1,-0.8
Cc1c(C(=O)N(Cc2ccco2)Cc2cccs2)oc2ccccc12,·,-0.2,·,1.1*,1.6
COc1ccc(-c2cnc(C(O)c3ccc(-c4ccccc4)cc3)[nH]2)cc1 (stereo not drawn),·,-0.8,·,-1.3,-0.4
Cc1ccsc1C(=O)OCc1cc(=O)n2ccsc2n1,·,1.7,·,0.9*,12.8*
Cc1[nH]c2ccccc2c1C1(O)C(=O)N(C(C)C)c2ccccc21 (stereo not drawn),0.66,5.8*,-6.8,-0.4,2.1
Cn1ccnc1SCc1cn2ccccc2n1,1.66,2.6,241.5*,-1.1,5.8
CCN1CCCc2cc(CN(CCN3CCOCC3)C(=S)Nc3cccc(Cl)c3)ccc21,8.13*,-1.1,7.0,-2.0,2.8
CCCC(=O)Nc1ccc2c(c1)Cc1ccccc1-2,·,2.4,·,0.3,7.7
COC(=O)[C@]12C[C@H](CC(=O)N3CCSCC3)C(=O)N(Cc3ccccc3)C1=C[C@H](COCc1ccccc1)O[C@@H]2C,·,0.4,·,-1.6,2.0
CCCCNC(=O)NS(=O)(=O)c1ccc(NC(=O)CSc2ncnc3scc(-c4ccc(C)cc4)c23)cc1,·,2.7,·,0.1,4.0
CCOc1ccc2nc(NC(=S)N(C)C)sc2c1,12.3*,5.5,167.1*,0.9,7.9
O=C(N/N=C/c1c(Cl)cccc1Cl)c1n[nH]c2c1CCCC2,1.62,-0.6,45.8,-1.9,7.7
c1ccc(NC(c2ccccc2)c2ccncc2)cc1 (stereo not drawn),·,-0.3,·,1.4*,0.9
O=C(NCCC1=CCCCC1)NC12CC3CC(CC(C3)C1)C2,1.43,4.7,173.3*,0.0,5.2
COc1ccc(Cc2nc(-c3ccccc3)no2)cc1,2.03,0.7,5.9,-1.0,12.8*
O=C(N/N=C/c1cc(Br)c(O)c(Br)c1)C1CC1,·,-2.1,·,-0.9,3.8
O=C(N[C@@H]1CCCc2c1cnn2-c1ccc(F)cc1F)c1ccccn1,·,-3.9,·,-2.0,-2.0
Cc1ccc2nc(SCC(=O)Nc3ccc4[nH]c(=O)[nH]c4c3)[nH]c2c1,·,2.7,·,1.0*,2.4
Cc1cc2nc3ccc(N(C)C)cc3nc2cc1N,·,6.3*,·,1.1*,9.4
CCOc1ccc2c(c1)c1nc3ccccc3nc1n2C,·,5.3,·,0.0,3.7
COc1cc(NC(=O)c2ccccc2)c(C)cc1NC(=O)CSc1nnc(-c2ccco2)n1Cc1ccco1,·,1.0,·,-1.0,-2.7
O=C(COn1nnc2ccc(C(F)(F)F)cc21)Nc1c(Cl)cccc1Cl,1.08,0.3,-3.5,14.8*,-2.0
SMILES,NF-kB neuron act,hcDAF-12 act,APP 5'UTR act,ssDAF-12 act,hgDAF12 agonist
CC1=NN(C(=O)CCc2ccc3c(c2)OCO3)C(O)(C(F)(F)F)C1 (stereo not drawn),1.72,-0.9,37.6,9.7*,-0.7
COc1ccc(S(=O)(=O)Cc2ccc(C(=O)NCCCN3CCc4ccccc4C3)o2)cc1,0.86,5.8*,3.0,3.5*,2.6
O=C(c1ccc2c(c1)OCCCO2)c1cccs1,3.97*,4.7,140.0*,0.1,10.5*
CCS(=O)(=O)Nc1ccc2c(c1)C(=O)N(C)[C@@H]1CC[C@H](CC(=O)N3CCCCC3)O[C@H]1CO2,·,-2.0,·,-1.0,3.9
COc1cc(-c2cc(=O)c3c(O)cc(O)cc3o2)ccc1O,1.52,·,22.7,·,·
COc1ccc(-n2ncc3c(NCc4cccnc4)ncnc32)cc1,·,3.3,·,0.1,11.3*
CCOC(=O)c1cccc(NC(=O)c2ccc(N(C)C)cc2)c1,1.53,1.2,45.1,-0.7,10.8*
Nc1nc2c(ncn2[C@@H]2O[C@H](C(=O)NCCCc3ccccc3)[C@@H](O)[C@H]2O)c(=O)[nH]1,·,1.0,·,-0.5,-1.2
CCOC(=O)c1cn2nc(N3CCCC3)ccc2n1,·,6.0*,·,0.1,10.1
C#CCN1CC(N(C)CCCO)CS1(=O)=O (stereo not drawn),·,0.2,·,-1.9,0.8
CCC(C)c1ccc(NC(=O)CSc2nnc(-c3cccc(C)c3)n2C)cc1 (stereo not drawn),·,-2.3,·,-1.9,-0.9
CC(C)Cn1c(-c2cccs2)nc2ccccc21,0.98,-0.5,-6.2,-0.6,1.9
N/C(=N\OC(=O)c1ccc(Cl)c([N+](=O)[O-])c1)c1ccccn1,1.79,-0.7,25.0,-1.4,0.3
CC(=O)N1CCN(C(=O)CSc2nc3cccnc3n2C)CC1,·,-1.1,·,-0.8,-0.9
COc1ccc(Cc2c(-c3cccc(Br)c3)nc3ccc(Cl)cn23)c(C)c1,·,2.4,·,-0.5,4.7
N#C/C(=C(/O)CCl)c1nc2ccccc2[nH]1,1.83,4.7,8.5,1.0*,-6.0
COc1cccc(COc2ccc3ccc(=O)oc3c2)c1,·,0.2,·,1.0*,9.6
Cc1ccc(NC(=O)CSc2nnc(-c3cccnc3)n2-c2ccc(C)cc2)cc1,0.84,-2.4,-5.0,-1.0,-1.7
NC(=NCCc1c[nH]c2ccccc12)NC(=O)OCc1ccccc1,·,-1.4,·,-1.0,-2.8
Cc1cc(NC(=O)CSc2nc(N)c(NC(=O)c3ccccc3F)c(=O)[nH]2)no1,·,1.4,·,0.9*,-1.4
Cc1ncc(CO)c(/C=N/NC(=S)Nc2ccc(F)cc2)c1O,0.79,1.3,-32.0,-0.1,0.3
CCCC1CCC2(CCCN2CCOC(=S)Nc2ccccc2OC)CC1 (stereo not drawn),·,-4.1,·,-2.0,-4.1
Cn1ccs/c1=N\C(=O)Nc1ccccc1,2.6,3.8,66.2,0.1,12.5*
COc1ccc(CC(/C=C/c2ccc(F)cc2)c2ccccc2)cc1 (stereo not drawn),·,-2.1,·,-1.1,-1.5
CCOC(=O)c1c(C)[nH]c(C(=O)OCCOc2ccc(Cl)cc2)c1C,1.09,1.5,18.4,-1.5,-2.8
SMILES,NF-kB neuron act,hcDAF-12 act,APP 5'UTR act,ssDAF-12 act,hgDAF12 agonist
COc1ccc(Nc2nc(-c3cccs3)cs2)c(OC)c1,7.03*,5.2,58.8,1.1*,9.9
O=C(c1csc2c1CCCC2)N1CCN(c2ccccc2)CC1,1.03,3.4,4.4,1.1*,6.2
CCOc1ccc(CC(=O)N/N=C/c2cccnc2)cc1,·,-0.3,·,-1.6,0.6
O=C(NCCc1cn2ccsc2n1)C1CCCCC1,1.25,0.8,-10.1,-1.1,1.1
COc1ccc(S[C@]2(C(=O)N3CCCC3)CC(=O)N(c3ccc4c(ccn4C)c3)[C@@H]2c2ccc(OC)cc2)cc1,·,1.7,·,0.9,-2.9
O=C(NC1CCOc2ccccc21)c1ccccn1 (stereo not drawn),·,5.8*,·,0.3,1.6
O=C(COC(=O)CNS(=O)(=O)c1ccc(Br)cc1Cl)NCCc1ccccc1,·,2.3,·,1.4*,2.0
CCN(CC)c1ccc(/C=C(\C#N)c2ccccn2)cc1,1.93,·,160.1*,·,·
